Only a selection was taken, and hits are over-represented in it overall.
GRP78 ERSR act: ER stress response induction in glioma | 420,000 compounds, 0.02% hits | Potency, µM, inactives show top-dose activation, actives largely listed as activators | U87-MG GRP78 promoter luciferase reporter, 16 h; also: series mostly up to about 76 µM; % of control where 0% means no effect; nearly all actives have a fitted effect of over 35% in size
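Stably transfected U87-MG human glioma cells carrying a GRP78-based luminescent sensor were seeded at 1000 cells/well, pin-dosed with compounds and incubated 16 h. Luciferase reagent was then added, and end-point luminescence was read after 10 min at room temperature.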
Sfp PPTase inh: inhibitors of Bacillus subtilis Sfp phosphopantetheinyl transferase. Q9F4F7. Biochemical Sfp PPTase activity, qHTS. Potency, µM, without a hit: largest response in the series, negative = inhibition, usual class: inhibitors. 310,000 compounds, 3.5% hits. AID 1490;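 also: the enzyme is Sfp with the accession as filed and its product quenches rhodamine fluorescence; 0% = enzyme reaction without inhibitor and -100% = no enzyme wells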
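Buffer: 50 mM Hepes-Na pH 7.6, 10 mM MgCl2, 0.01% Nonidet P-40, 0.01% BSA. Enzyme 15 nM, pre-exposed to compound 15 min; substrates then added and fluorescence change tracked over 30 min.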
ALOX12 inh: ALOX12 (human) lipoxygenase inhibition | AID 1671190 | P18054 | purified 12hLO, xylenol orange hydroperoxide absorbance | Potency, µM (highest dose often 108 µM), inactives show at the top dose activity change, negative = inhibition, most hits filed as inhibitors | 580,000 compounds, 1.1% hits; also: % is scaled to controls: 0 for no effect and ±100 for the full control effect
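Hydroperoxide product was detected by ferrous iron/xylenol orange as the 573 to 405 nm absorbance ratio. Arachidonic acid at 40 uM (final) was turned over for 30 min at room temperature by 150 nM human 12hLO, pH 7.0 Hepes buffer, after 15 min compound preincubation.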
G9a block: G9a (human) methyltransferase inhibition; G9a H3K9 monomethylation, AlphaScreen, 2 h; 350,000 compounds, 8.8% hits; Potency, µM (titrated, usually from 102 µM), for the others: at the top dose activity, negative = inhibition, most hits filed as inhibitors; also: % is scaled to controls: 0 for no effect and ±100 for the full control effect; nearly all actives have a fitted effect of over 75% in size
Target sequence (Q96KQ7 913-1193 limits assumed): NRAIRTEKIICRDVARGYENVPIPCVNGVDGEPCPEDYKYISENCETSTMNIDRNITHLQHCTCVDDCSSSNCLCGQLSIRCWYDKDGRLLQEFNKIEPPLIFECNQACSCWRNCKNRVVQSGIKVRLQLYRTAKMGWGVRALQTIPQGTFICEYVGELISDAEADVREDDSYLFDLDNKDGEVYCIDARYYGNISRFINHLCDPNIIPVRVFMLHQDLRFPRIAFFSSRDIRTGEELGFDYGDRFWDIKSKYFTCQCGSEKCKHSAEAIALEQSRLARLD
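Compounds were preincubated with 20 nM G9a for 15 min, after which biotinylated H3K9 peptide (500 nM) and SAM (20 uM) started a 2 h room-temperature reaction. Monomethylated product was quantified by antibody-based AlphaScreen chemiluminescence.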
VDR inh: inhibitors of human vitamin D receptor; VDR-SRC2-3 peptide fluorescence polarization, 2 h; AID 504847; 400,000 compounds, 0.93% hits; Potency, µM, for the others: max response, negative = inhibition, actives largely listed as inhibitors; also: % is scaled to controls: 0 for no effect and ±100 for the full control effect
Target sequence (P11473 whole entry, looked up): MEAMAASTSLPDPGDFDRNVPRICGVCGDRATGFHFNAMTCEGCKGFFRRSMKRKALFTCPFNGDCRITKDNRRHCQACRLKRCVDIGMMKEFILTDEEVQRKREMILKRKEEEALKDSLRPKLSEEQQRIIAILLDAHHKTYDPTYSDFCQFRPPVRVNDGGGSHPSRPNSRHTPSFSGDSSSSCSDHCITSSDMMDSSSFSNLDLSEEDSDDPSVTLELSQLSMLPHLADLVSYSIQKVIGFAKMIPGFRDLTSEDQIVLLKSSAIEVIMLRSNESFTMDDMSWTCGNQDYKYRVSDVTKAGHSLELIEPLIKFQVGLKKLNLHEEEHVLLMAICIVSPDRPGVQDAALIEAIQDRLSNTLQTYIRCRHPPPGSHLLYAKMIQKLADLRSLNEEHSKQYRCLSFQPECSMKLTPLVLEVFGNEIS
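Fluorescence polarization assay measuring small-molecule disruption of VDR binding to the coregulator peptide SRC2-3. Compounds were pin-transferred (23 nl) into the reagent mix and incubated 2 h at room temperature before reading.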
Numbers without * were called inactive; [ ] = remark or other dose. Calls follow the shape of the dose curve; as a rule, active = well fitted curve in the direction sought with a large enough effect; inconclusive = small, poorly fitted or top-dose-only effect, or another doubt; inactive = no such curve, though single readings can be large; an effect the other way counts as inactive or inconclusive. Potency is read from the fitted curve at half-maximal effect.

Results for COc1ccc(NC(=S)Nc2ccc3nc(C)c(C)nc3c2)cc1 ?
GRP78 ERSR act: 0.1%; Sfp PPTase inh: -17.1%; ALOX12 inh: -18.8%; G9a block: 44.7µM*; VDR inh: 0.5%

How did COc1ccc(/C=N/NC(=O)c2cc(-c3cccn3C)n[nH]2)cc1OC do in these assays?
GRP78 ERSR act: 1.0%; Sfp PPTase inh: 4.7%; ALOX12 inh: -3.2%; G9a block: 79.4µM*; VDR inh: -15.5%

How did Cc1cccn2c(Nc3ccccc3)c(-c3cccs3)nc12 do in these assays?
GRP78 ERSR act: -0.2%; ALOX12 inh: -7.1%; G9a block: -35.9%[59 µM]; VDR inh: -8.7%

What do the screens show for `Cn1c(=O)c(C(=O)COC(=O)c2cc(-c3ccco3)nc3ccccc23)c(N)n(Cc2ccccc2)c1=O`?
Sfp PPTase inh: 31.6µM*; G9a block: 8.91µM*

How did CCn1nc(NC(=O)Cc2ccc(OC)cc2)c2cc3cc(C)ccc3nc21 do in these assays?
GRP78 ERSR act: 3.2%; Sfp PPTase inh: -10.3%; ALOX12 inh: inconclusive; G9a block: 44.7µM*; VDR inh: -10.8%

What do the screens show for `O=C(Nc1ccccc1C(F)(F)F)C12CC3CC(CC(Cl)(C3)C1)C2`?
ALOX12 inh: -21.4%

Results for CCCCOC(=O)CSc1nnc(-c2cc(OC)c(OC)c(OC)c2)o1 ?
GRP78 ERSR act: 12.6µM*; Sfp PPTase inh: 9.6%; ALOX12 inh: inconclusive; G9a block: 22.8%; VDR inh: -9.5%

How did COc1ccc(C2OC34CCCCC3C(C#N)(C#N)C2(C#N)C(=N)O4)cc1 (stereo unspecified) do in these assays?
GRP78 ERSR act: -3.5%; Sfp PPTase inh: -4.6%; ALOX12 inh: -20.4%; G9a block: 50.1µM*; VDR inh: -11.7%

What do the screens show for `Cc1ccc(C2C(C#N)=C(N)SC(N)=C2C#N)cc1`?
GRP78 ERSR act: -5.0%; Sfp PPTase inh: -22.5%; ALOX12 inh: inconclusive; G9a block: 44.7µM*; VDR inh: -19.6%

Results for COc1cc(C#N)cc(Br)c1OCc1ccccc1 ?
ALOX12 inh: 10.6%

How did CN(Cc1ccc(Cl)cc1Cl)C(=O)CN1C(=O)NC2(CCCC2)C1=O do in these assays?
GRP78 ERSR act: -4.1%; ALOX12 inh: -8.7%; G9a block: 35.5µM*; VDR inh: -5.1%

Results for Cc1[nH]n(C(N)=S)c(=O)c1N=Nc1cccc(Cl)c1 ?
GRP78 ERSR act: 7.9%; Sfp PPTase inh: 5.7%; ALOX12 inh: 0.0%; G9a block: 39.8µM*; VDR inh: -5.1%

Results for COc1ccc(N2CCN(C(=O)CN(c3cccc(OC)c3)S(=O)(=O)c3ccccc3)CC2)cc1 ?
GRP78 ERSR act: 0.3%; Sfp PPTase inh: 3.0%; ALOX12 inh: -4.9%; G9a block: 8.91µM*; VDR inh: -3.1%

How did COc1ccc(N2CCN(C(=O)COCc3cc(-c4ccc5c(c4)OCO5)on3)CC2)cc1 do in these assays?
GRP78 ERSR act: -6.2%; Sfp PPTase inh: -5.9%; ALOX12 inh: -9.1%; G9a block: 14.1µM*; VDR inh: -9.5%

What do the screens show for `CC#CCn1cc2c3c(cccc31)[C@H](CC(C)C)N[C@H](C(=O)NCCN1CCOCC1)C2`?
ALOX12 inh: 48.0%[176 µM]

How did CC(/C=C/c1ccccc1)=N\Nc1ccccc1[N+](=O)[O-] do in these assays?
GRP78 ERSR act: 0.0%; Sfp PPTase inh: -4.6%; ALOX12 inh: -6.5%; G9a block: 0.891µM*; VDR inh: 3.5%

How did C/C(CC1(O)/C(=N/O)CCc2nonc21)=N\O (stereo unspecified) do in these assays?
GRP78 ERSR act: -1.0%; Sfp PPTase inh: 11.4%; ALOX12 inh: inconclusive; G9a block: 39.8µM*; VDR inh: -5.1%

What do the screens show for `O=C(Nc1ccccc1)O[C@@H]1CO[C@H]2[C@@H]1OC[C@@H]2n1nnnc1SCc1ccco1`?
ALOX12 inh: -4.4%[176 µM]

How did CCOc1ccc(CC(=O)NNC(=S)NC2CCCCC2)cc1OCC do in these assays?
GRP78 ERSR act: -6.2%; Sfp PPTase inh: 28.4%; ALOX12 inh: 0.0%; G9a block: 14.2%[59 µM]; VDR inh: 3.4%

Results for CCOC(=O)C1=C(C)NC(=O)NC1c1ccc(-c2ccc(Cl)cc2)o1 (stereo unspecified) ?
GRP78 ERSR act: -2.2%; Sfp PPTase inh: 8.1%; ALOX12 inh: -24.2%; G9a block: -9.2%; VDR inh: -13.9%

Results for Cc1[nH]n(-c2ccccc2)c(=O)c1N=Nc1ccc2c(c1)OCO2 ?
GRP78 ERSR act: 2.6%; Sfp PPTase inh: -1.5%; ALOX12 inh: 15.4%; G9a block: 3.16µM*; VDR inh: -5.8%

What do the screens show for `Cc1ccc(-c2nc3c(C)cccn3c2Nc2ccccc2C)s1`?
GRP78 ERSR act: -2.8%; ALOX12 inh: inconclusive; G9a block: 14.1µM*; VDR inh: -1.2%

How did CC(C)Oc1ccc(C(=O)N(Cc2ccco2)Cc2cccs2)cc1 do in these assays?
GRP78 ERSR act: -0.2%; ALOX12 inh: -18.9%; G9a block: 10.7%[59 µM]; VDR inh: -6.7%

Results for O=C(c1c(O)cc(O)cc1O)C1c2c(cc(O)c3c2O[C@H](c2ccc(O)cc2)[C@@H](O)C3)OC1c1ccc(O)cc1 (stereo partly specified) ?
GRP78 ERSR act: -5.2%; ALOX12 inh: 25.1µM*; G9a block: -8.7%[2.33 µM]; VDR inh: inconclusive

What do the screens show for `FC(F)(F)c1cc(-c2ccco2)nc(NCc2cccnc2)n1`?
GRP78 ERSR act: -2.8%; Sfp PPTase inh: -16.3%; ALOX12 inh: inconclusive; G9a block: inconclusive; VDR inh: -18.7%

Results for COc1cccc(OC)c1OCCOc1ccccc1OC(C)C ?
GRP78 ERSR act: -4.9%; Sfp PPTase inh: 10.8%; ALOX12 inh: -18.6%; G9a block: 28.3%; VDR inh: 4.3%

Results for CCCc1cc(=O)oc2cc(OCC(=O)C(C)(C)C)ccc12 ?
ALOX12 inh: -11.1%

How did COc1cc(-c2nc3ccc(Cl)cn3c2Nc2ccc3c(c2)OCO3)ccc1O do in these assays?
GRP78 ERSR act: -4.7%; ALOX12 inh: 1.7%; G9a block: 12.6µM*; VDR inh: -13.9%

How did O=C1C=C(c2ccccc2)CC(c2ccc(Br)cc2)C1 (stereo unspecified) do in these assays?
ALOX12 inh: 9.5%

Screening data as filed in PubChem BioAssay.
